Most compounds without a hit are left out; they make up all but 9% or so of the library.
PLK1 PBD inh = PLK1 (human) polo-box domain binding inhibition; P53350; 360,000 tested, 2.8% active; Plk1 PBD binding of FITC phosphopeptide, fluorescence polarization; Potency, µM, for inactives: max response, negative = inhibition, hits mostly inhibitors; note: series mostly up to about 57 µM; % is set by controls: 0 for no effect and ±100 for the full control effect; nearly all actives have a fitted effect of over 65% in size
JMJD2A Tudor = JMJD2A Tudor domain (human) inhibition. AID 504339. O75164. AlphaScreen JMJD2A-Tudor / H3K4me3 peptide binding. Potency, µM (titrated, usually from 114 µM), for inactives: at the top dose activity change, negative = inhibition, actives largely listed as inhibitors. 390,000 tested, 4.4% active; note: % is set by controls: 0 for no effect and ±100 for the full control effect; nearly all actives have a fitted effect of over 50% in size
G9a block = inhibitors of human histone lysine methyltransferase G9a; AID 504332; Potency, µM (doses to about 102 µM), without a hit: top-dose activity, negative = inhibition, most hits filed as inhibitors; 350,000 tested, 8.8% active; G9a H3K9 monomethylation, AlphaScreen, 2 h; Q96KQ7; note: % is set by controls: 0 for no effect and ±100 for the full control effect; nearly all actives have a fitted effect of over 75% in size
Target sequence (Q96KQ7 913-1193 limits assumed): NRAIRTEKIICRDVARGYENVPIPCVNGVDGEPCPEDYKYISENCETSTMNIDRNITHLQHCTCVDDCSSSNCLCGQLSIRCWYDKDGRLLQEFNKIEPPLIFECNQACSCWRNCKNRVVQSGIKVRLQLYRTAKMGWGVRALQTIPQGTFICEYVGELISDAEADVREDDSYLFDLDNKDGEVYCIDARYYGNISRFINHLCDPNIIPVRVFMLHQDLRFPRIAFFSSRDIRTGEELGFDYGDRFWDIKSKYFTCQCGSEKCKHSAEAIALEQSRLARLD
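Methyltransferase reactions run at room temperature for 2 h (20 nM enzyme, 500 nM biotin-H3K9 peptide, 20 uM SAM) after a 15 min compound preincubation; product detected by AlphaScreen beads and anti-H3K9me1 antibody.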
HP1b binding inh = HP1-beta chromodomain-methylated histone interaction inhibition. P83916. AlphaScreen HP1-beta / biotin-H3K9me3 peptide binding. 390,000 tested, 0.56% active. Potency, µM (doses to about 114 µM), inactives show top-dose activity change, negative = inhibition, actives largely listed as inhibitors. AID 540317; note: nearly all actives have a fitted effect of over 70% in size
Target sequence (P83916 whole entry, looked up): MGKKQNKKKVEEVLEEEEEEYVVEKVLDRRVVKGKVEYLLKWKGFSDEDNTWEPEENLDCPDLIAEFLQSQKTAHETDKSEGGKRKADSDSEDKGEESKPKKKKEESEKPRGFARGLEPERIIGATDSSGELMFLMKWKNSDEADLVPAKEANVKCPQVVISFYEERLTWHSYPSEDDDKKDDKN
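HP1-beta protein (50 nM final) preincubated 30 min at room temperature with biotinylated H3(1-18)K9me3 peptide (50 nM) in PBS pH 7.4, 0.01% Tween-20, then compound added for 30 min. AlphaScreen streptavidin donor/nickel chelate acceptor beads (10 ug/mL final), 30 min dark, luminescence read.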
ALOX12 inh = inhibitors of human 12S-lipoxygenase ALOX12. purified 12hLO, xylenol orange hydroperoxide absorbance. 580,000 tested, 1.1% active. Potency, µM (titrated, usually from 108 µM), for the others: top-dose activity change, negative = inhibition, most hits filed as inhibitors. P18054; note: % is set by controls: 0 for no effect and ±100 for the full control effect
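Purified human 12hLO (150 nM final) in 25 mM Hepes, 0.01% Triton X-100, pH 7.0 was preincubated 15 min at room temperature with compound. Then 40 uM arachidonic acid was added, 30 min. Hydroperoxide was read by Fe-XO absorbance ratio 573/405 nm.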
BAZ2B inh = inhibitors of human BAZ2B bromodomain; AlphaScreen BAZ2B-H3K14Ac peptide displacement; Potency, µM (series often up to 114 µM), inactives show top-dose activity change, negative = inhibition, hits mostly inhibitors; Q9UIF8; 360,000 tested, 4.4% active; note: % is set by controls: 0 for no effect and ±100 for the full control effect; nearly all actives have a fitted effect of over 60% in size
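AlphaScreen luminescence quantifies BAZ2B engagement of H3K14Ac peptide; the protein and biotinylated peptide are both at 50 nM final, buffer PBS pH 7.4 with 0.01% Tween-20, all steps at room temperature.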
Starred values were filed as active, the others as inactive; i = inactive; ? = inconclusive; nt = no result given; [ ] = dose if it differs, or a comment. Calls come from the whole dose curve; as a rule, active = well fitted curve in the direction sought with a large enough effect; inconclusive = small, poorly fitted or top-dose-only effect, or another doubt; inactive = no such curve, though single readings can be large; an effect the other way counts as inactive or inconclusive. Potency is the fitted concentration of half-maximal effect.

SMILES	PLK1 PBD inh	JMJD2A Tudor	G9a block	HP1b binding inh	ALOX12 inh	BAZ2B inh
Cc1c(-n2nnnc2SC(C)C)c(=O)n(-c2ccccc2)n1C	nt	nt	nt	nt	-12.0%	nt
CCC(C)(C)n1nnnc1C(c1ccc2ncccc2c1)N1CCN(c2ccc(O)cc2)CC1 (configuration not stated)	-14.8%	14.1µM*	10µM*	13.0%[57 µM]	-20.1%	-32.9%
CCOc1cc(C2C3=C(CC(C)(C)CC3=O)N(CCOC)C3=C2C(=O)CC(C)(C)C3)ccc1OC	-6.6%	-4.8%	?	52.0%	-10.5%	-27.9%
CCCCCn1c(=O)[nH]c2cc(C(=O)NCCc3ccc(OC)c(OC)c3)ccc2c1=O	-9.9%	-10.0%	0.9%	38.8%	54.0%	7.5%
Cc1cc(NS(=O)(=O)c2ccc(NC(=S)NC(=O)c3ccc(Cl)cc3Cl)cc2)no1	-20.7%	-19.2%	-34.9%[59 µM]	-0.5%	31.6µM*	-30.0%
CNCCc1cnc(CCC(c2ccccc2)c2ccccc2)[nH]1	nt	nt	10µM*	nt	nt	nt
CC1Cc2ccccc2N1Cc1nc2scc(-c3cccs3)c2c(=O)[nH]1 (configuration not stated)	-2.3%	-15.2%	44.7µM*	22.2%	?	-32.5%
COc1ccc(-c2oc3cccnc3c2C#CC2(O)CCCCC2)cc1	1.7%	-11.4%	28.2µM*	63.9%	?	-28.6%
CCC(CO)(CO)N(CC(=O)Nc1ccc(OC)cc1)CC(=O)Nc1ccc(OC)cc1	7.0%	-11.4%	?	35.8%	10.9%	-1.9%
COc1cc(/C=N/Nc2ccc(C(=O)O)cc2)ccc1O	-25.8%	?	?	50.1µM*	-15.3%	50.1µM*
CCN1C(=O)CC(c2ccco2)Sc2ccccc21 (configuration not stated)	-12.8%	-26.6%	50.1µM*	-4.8%	-29.1%	?
Cc1noc2c(Nc3ccc(C(N)=O)cc3)cc(-c3ccsc3)nc12	nt	nt	nt	nt	-17.3%[176 µM]	nt
O=C(CSc1ccc(-c2ccccn2)nn1)N1CCCc2ccccc21	-1.9%	7.94µM*	?	13.9%	4.8%	8.91µM*
Nc1nccnc1C(=O)NCC(O)c1cccc(Cl)c1 (configuration not stated)	nt	nt	nt	nt	-17.2%	nt
Cc1cccc(/N=C/c2c(C)[nH]n(-c3ccccc3)c2=O)n1	-29.1%	-2.9%[11.4 µM]	?	41.6%	9.7%	?
Cc1cccc(OCCNc2cc(N3CCN(CCO)CC3)ccc2[N+](=O)[O-])c1	0.4%	?	44.7µM*	-28.2%	?	?
Cc1ccc(C=C2C(=O)c3ccccc3C2=O)o1	-25.5%	?	25.1µM*	?	-4.3%	39.8µM*
CCCC12CN3CCN(CC(C3)/C1=N\NC(=O)c1ccccc1N)C2	-11.3%	-10.5%	9.0%	11.6%	39.5%	9.0%
CCOc1cc(/C=N/Nc2nc(-c3cccs3)c(NC(C)=O)s2)ccc1O	26.7µM*	28.2µM*	20µM*	20µM*	?	39.8µM*
C[C@@H]1NC(=O)[C@H](CCC(N)=O)NC(=O)c2cc([N+](=O)[O-])cc(I)c2NCCC[C@@H](C(N)=O)NC1=O	-24.0%	-15.3%	50.1µM*	18.2%	?	-25.3%
CSc1ncc(CN2CCc3c([nH]c4ccccc34)C2c2cccc(O)c2)cn1 (configuration not stated)	2.6%	?	nt	-19.9%	-1.4%	39.8µM*
O=C1NN=C(c2ccccc2)CC1c1c[nH]c2ccccc12 (configuration not stated)	3.7%	-17.7%	?	30.1%	-6.9%	-27.4%
COc1ccc(/C=N/c2c(-c3ccco3)nc3ccccn23)cc1OC	-3.6%	-33.8%	70.8µM*	-6.3%	?	?
Brc1ccccc1OCCN1CCCC1	-0.5%	20µM*	nt	79.4µM*	?	nt
Cc1ccc(CNC(=O)c2nc(-c3ccc(Cl)cc3)n3c2CCCCC3)cc1	nt	22.4µM*	8.91µM*	?	?	10µM*
SMILES	PLK1 PBD inh	JMJD2A Tudor	G9a block	HP1b binding inh	ALOX12 inh	BAZ2B inh
CCOC(=O)CCCCC(=O)c1[nH]c(=O)[nH]c1CSc1nnc2c3cc(Br)ccc3n(C)c2n1	nt	nt	28.2µM*	nt	nt	-66.5%
CN=c1scc(-c2ccccc2F)n1/N=C(\C)c1cccnc1	-7.2%	15.8µM*	15.8µM*	?	-1.7%	35.5µM*
CC1CCCC(NC(=O)COC(=O)c2ccc(N(C)C)cc2)C1C (configuration not stated)	-0.7%	-9.5%	-24.3%	28.8%	-13.0%	-6.5%
COc1ccc(-c2c(C)c3ccc(O)c(CN4CCOCC4)c3oc2=O)cc1	nt	4.9%	0.5%[59 µM]	28.5%[57 µM]	?	14.9%
CCN(CC)c1ccc(NC(=S)Nc2ccc(F)cc2)cc1	?	35.5µM*	12.6µM*	25.1µM*	?	22.4µM*
Cc1ccc(CSCC(=O)N2CCOCC2)cc1	2.99µM*	?	-21.0%	-3.1%	0.0%	-5.3%
CSc1nnc(NC(=O)C23CC4CC(CC(C4)C2)C3)s1	-9.2%	-12.3%	-3.0%[59 µM]	35.2%	9.8%	-9.7%
CCCCC(=O)Nc1ccc2c(c1)nc1n2CCN(CCOC)C1	-15.6%	-26.5%	31.6µM*	49.5%	125.6%	-11.3%
O=C(NCC(=O)N1CCC(Cc2ccccc2)CC1)c1ccccc1F	-10.3%	nt	nt	nt	2.7%	nt
CCOc1cc(OCC)cc(C(=O)Nc2ccc3oc(-c4ccc(OC)c(OC)c4)nc3c2)c1	nt	nt	nt	nt	25.2%	nt
CCOc1ccc(C2C(C#N)=C(N)N(N(C)C)C3=C2C(=O)CC(C)(C)C3)cc1 (configuration not stated)	-11.9%	-2.8%	35.5µM*	29.5%	0.0%	-2.5%
O=C(CSc1ccsc1[N+](=O)[O-])NC1CCCC1	-18.4%	-24.1%	31.6µM*	5.3%	?	-37.8%
CN=c1scc(-c2cccs2)n1/N=C/c1ccccc1O	-6.5%	-35.5%[57.1 µM]	7.2%[59 µM]	?	-21.2%	?
COc1ccc(NC(=O)CSc2nnnn2-c2ccccc2F)cc1	-17.3%	-11.5%	?	19.6%	196.1%	-8.5%
CC(C)NC[C@H](O)c1cc(O)cc(O)c1	nt	nt	-6.4%[12.7 µM]	nt	nt	nt
CCN1CCN(C(c2ccccc2)c2c(O)cc(C)n(Cc3ccco3)c2=O)CC1 (configuration not stated)	nt	?	?	14.5%[57 µM]	0.7%	-18.7%
CCCCc1nc2cc(C(=O)N3CCCCC3CC(=O)OCC)ccc2o1 (configuration not stated)	3.1%	-5.8%	72.3%	27.1%	i	-0.9%
NC(=O)CC[C@@H]1NC(=O)[C@H](CO)NC(=O)c2cc([N+](=O)[O-])cc(I)c2NCC[C@@H](C(N)=O)NC(=O)[C@H](Cc2ccc(O)cc2)NC1=O	nt	nt	7.94µM*	nt	nt	56.2µM*

Bioassay records as filed in PubChem BioAssay.
